Results reported in PubChem BioAssay AID1851 (National Center for Advancing Translational Sciences (NCATS), 2009).
The whole screen tested about 16,000 compounds, of which about 5,100 (32%) were called active. Another 25% or so got no clear call; they are omitted. Some of the results follow. Values without a mark were called inactive. Calls follow the shape of the dose curve; as a rule, active = well fitted curve in the direction sought with a large enough effect; inconclusive = small, poorly fitted or top-dose-only effect, or effect the other way; inactive = no such curve, though single readings can be large or run the other way.

These molecules were tested against Cytochrome P450 3A4 (Homo sapiens) (UniProt P08684) (assay: Cytochrome panel assay with activity outcomes). Settings: recombinant CYP, pro-luciferin dealkylation, luminescence, p450-cyp3a4; series mostly up to 57.1 µM; activity, negative = inhibition: at the top concentration.
Cytochrome P450 3A4 (Homo sapiens), sequence (P08684 whole entry, looked up): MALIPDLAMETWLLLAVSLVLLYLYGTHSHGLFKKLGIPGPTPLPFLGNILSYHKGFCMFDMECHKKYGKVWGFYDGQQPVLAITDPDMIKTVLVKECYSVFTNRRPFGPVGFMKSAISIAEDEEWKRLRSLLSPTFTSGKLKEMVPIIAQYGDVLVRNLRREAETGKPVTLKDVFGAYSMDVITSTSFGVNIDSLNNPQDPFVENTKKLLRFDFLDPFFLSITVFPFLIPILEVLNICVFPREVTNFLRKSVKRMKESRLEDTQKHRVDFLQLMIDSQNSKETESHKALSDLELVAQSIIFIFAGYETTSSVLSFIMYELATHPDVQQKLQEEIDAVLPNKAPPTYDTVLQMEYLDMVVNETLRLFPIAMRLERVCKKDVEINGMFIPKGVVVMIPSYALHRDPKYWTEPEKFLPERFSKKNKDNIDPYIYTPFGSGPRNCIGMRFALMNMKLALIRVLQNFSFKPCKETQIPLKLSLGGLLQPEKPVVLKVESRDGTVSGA
% is scaled to controls: 0 for no effect and ±100 for the full control effect.

SMILES | AC50 | activity, negative = inhibition
CCOC(=O)c1[nH]c(C)c(C(=O)OCC(=O)N2c3ccccc3CC2C)c1C (configuration not stated) |  | -26.3% [at 2.29 µM]
Cc1cc(C)cc(-n2c(C)cc(C=C(C#N)C#N)c2C)c1 |  | 4.93%
O=C(Cn1cc(C(=O)c2ccco2)c2ccccc21)NCc1ccco1 | 25.1 µM (active) | 
Oc1ccc(-c2[nH]ncc2-c2ccc(Cl)cc2)c(O)c1 | 0.562 µM (active) | 
CCOc1nc(N2CCCCC2)nc(-n2cc(-c3ccccc3)nn2)n1 | 15.8 µM (active) | 
COc1ccc(O)c(/C=N/NC(=O)CSc2nnc(C)n2-c2ccccc2)c1 | 7.94 µM (active) | 
C[C@H](Nc1ncnc2sc3c(c12)CCC3)C(=O)O |  | -10.2%
CC(C)(C)N(NC(=O)Nc1ccc(Cl)c(Cl)c1)C(=O)c1ccccc1 | 14.1 µM (active) | 
CS(=O)(=O)Nc1cccc(-c2ccc3ncnc(NCc4cccnc4)c3c2)c1 | 0.398 µM (active) | 
CCNC(=O)c1c(NC(C)=O)sc2c1CCCC2 |  | -23%
C/C(CCN1CCCCc2nc(C)c(C)cc21)=N\O[C@@H](C)CN1CCCc2nc(C)c(C)cc21 | 3.16 µM (active) | 
Clc1ccccc1-c1nc(N/N=C/c2cccnc2)c2ccccc2n1 | 1.41 µM (active) | 
COC(=O)[C@@]1(Cc2ccc(F)cc2)[C@H]2c3cc(C(=O)N4CCCC4)n(Cc4ccc(C)c(F)c4F)c3C[C@H]2CN1C(=O)c1ccccc1 | 2.51 µM (active) | 
C=CCOc1c2ccc(C(=O)NC3CCCc4ccccc43)cc2nn1C (configuration not stated) |  | 3.25% [at 2.29 µM]
O=C(COc1ccc([N+](=O)[O-])cc1)Nc1ccc(C(=O)NCc2cccnc2)cc1 | 12.6 µM (active) | 
CN(C(=O)c1cnc(N2CCN(c3ncccn3)CC2)c2ccccc12)c1ccc(Cl)cc1 |  | 28.1% [at 11.4 µM]
COC(=O)C(C(=O)OC)C(C[N+](=O)[O-])c1ccc(OC)c(OC)c1 (configuration not stated) |  | -7.76% [at 2.29 µM]
COC(=O)[C@@]1(Cc2ccc(F)cc2)[C@@H]2C(=CC(=O)[C@H]2CC(=O)C(=O)N(C)C)CN1C(=O)c1ccccc1 | 10 µM (active) | 
OC[C@@H]1NC[C@@H](O)[C@@H](O)[C@H]1O |  | -1.36%
Cn1c(N)c(C(=O)CSc2ccc3c(c2)OCCO3)c(=O)n(C)c1=O | 5.62 µM (active) | 
S=C(NCCSCc1c(Cl)cccc1Cl)Nc1ccccc1 | 7.08 µM (active) | 
COC(=O)C1CSC(C(=O)OC)N1C(=O)Nc1c(C)cccc1C (configuration not stated) |  | -24.2%

SMILES | AC50 | activity, negative = inhibition
Cc1cc(C(F)F)n2ncc(C(=O)NCc3ccccc3C(F)(F)F)c2n1 |  | 8.24%
COc1ccc(CCN(C)CCC(=O)Nc2c(C)cc(C)cc2C)cc1OC | 7.94 µM (active) | 
COc1ccc(C(=O)N2CCCCC2)cc1S(=O)(=O)Nc1ccccc1 | 12.6 µM (active) | 
N#Cc1c[nH]n2c(=O)c3c(nc12)CCCC3 |  | 4.63%
CCOC(=O)N1CCN(S(=O)(=O)c2ccc3[nH]cc(C(=O)O)c(=O)c3c2)CC1 |  | -14.5%
C#CCSc1nnc(-c2cc3c(C(F)(F)F)nn(C)c3s2)n1C | 7.94 µM (active) | 
O=C(CN(Cc1ccco1)C(=O)c1ccccc1)Nc1ccc(Cl)c(Cl)c1 | 17.8 µM (active) | 
COc1ccccc1CNc1ncncc1-c1ccccc1C(F)(F)F | 0.0794 µM (active) | 
CN(C)Cc1cc(C(F)(F)F)ccc1C(O)(c1ccccc1)c1ccccc1 | 0.794 µM (active) | 
Cc1ccc(C(=O)Nc2cc(Cl)ccc2OC(=O)c2ccc(C)cc2)cc1 |  | -3.15% [at 2.29 µM]
COc1ccc(CCN2C(=NC(=O)CCC(=O)O)SC3CS(=O)(=O)CC32)cc1 (configuration not stated) |  | 8.98%
CCOC(=O)c1cnc(-c2ccccc2)nc1Oc1cccc(Cl)c1 |  | -19.3%
CCC(Sc1nc(=O)cc(N)n1CCc1ccccc1)C(=O)Nc1ccccc1C#N (configuration not stated) | 0.1 µM (active) | 
COc1nc(/C(N)=N/O)nc(N2CCCCC2)n1 |  | -1.23%
O=C1C(Cc2ccccc2)SC(=Nc2ccccc2)N1c1ccccc1 (configuration not stated) | 3.98 µM (active) | 
COc1ccc(C(=O)Nc2cccc3c2C(=O)NC3=O)cc1S(=O)(=O)N1CCOCC1 |  | 1.45% [at 2.29 µM]
COC(=O)[C@@]1(Cc2ccc(F)cc2)[C@H]2c3cc(C(=O)N4CCCC4)n(Cc4ccc(Cl)c(C(F)(F)F)c4)c3C[C@H]2CN1C(=O)c1ccccc1 | 2.51 µM (active) | 
COc1ccc(/C=N/NC(=O)c2ccn[nH]2)cc1COc1ccc(Cl)cc1 |  | -16.8% [at 2.29 µM]
Cn1c(=O)c(-c2cccc(Cl)c2)nc2cncnc21 |  | -21.6%
CC(=O)OC[C@@H]1O[C@H](C/C=N\O[C@@H]2O[C@H](COC(C)=O)[C@@H](OC(C)=O)[C@H](OC(C)=O)[C@H]2OC(C)=O)C=C[C@@H]1OC(C)=O |  | -25.4% [at 11.4 µM]
CC(=O)OC[C@@H]1O[C@H](C/C=N\O[C@@H](C)c2cn([C@H]3COC[C@H]3O)nn2)C=C[C@@H]1OC(C)=O |  | -11.8% [at 11.4 µM]
CC(=O)N1CCC2(CC1)CCN(c1ccc(-c3ccccc3)cc1)CC2 |  | -3.64%

SMILES | AC50 | activity, negative = inhibition
CCOC(=O)c1cc(C(=O)OCC)cc(-n2cc(O)c(C(=O)OCC)n2)c1 |  | -9.96%
O=C(NCCO)c1ccc(Cl)cc1 |  | -18% [at 11.4 µM]
O=C1c2ccccc2C(=O)c2c(NC3CCCCC3)ccc(Nc3ccc(S(=O)(=O)O)cc3)c21 |  | -21.4% [at 11.4 µM]
Cc1ccc(C(=O)COC(=O)CNC(=O)Cc2ccccc2)cc1[N+](=O)[O-] |  | -4.57%
COC(=O)CN(c1ccccn1)S(=O)(=O)c1ccccc1 |  | -3.69%
CC(NC(=O)Cn1cnc([N+](=O)[O-])n1)c1ccccc1 (configuration not stated) |  | 0.0886%
O=C1/C(=C/c2cccnc2)SC(=S)N1Cc1ccco1 | 1 µM (active) | 
CCCOc1ccc(C(=O)NC(=S)Nc2nc3ccc(C)cc3s2)cc1 |  | 13.6% [at 2.29 µM]
CCOc1ccc(NC(=O)c2nnn(CC(=O)Nc3ccccc3OC)c2N)cc1 | inactive | 
Cc1cc(NC(=O)C2CCCCC2)nc2c1c(=O)oc1ccccc12 |  | -4.81% [at 2.29 µM]
COc1ccc2c(c1)C(c1ccc([N+](=O)[O-])cc1)=NNC(c1ccco1)=N2 | 14.1 µM (active) | 
Cc1ccc(C)c(/C(O)=C2\C(=O)C(=O)N(Cc3cccnc3)C2c2cccnc2)c1 (configuration not stated) |  | 25.2%
COc1ccc(NC2=NCC(=O)N2Cc2cccs2)cc1 | 14.1 µM (active) | 
O=c1onc(-c2cccs2)n1Cc1ccccc1 |  | 0.721%
COc1ccc(CC(=O)NCc2ccccn2)cc1OC |  | -4.2% [at 2.29 µM]
CCNc1ncc2nc(CCc3ccccc3)c(=O)n(-c3ccc(OC)cc3)c2n1 | 6.31 µM (active) | 
O=[N+]([O-])c1ccc(N2CCOCC2)nc1 |  | -4.02% [at 2.29 µM]
Cc1nc2c(OCc3ccccc3)cccn2c1CC#N | 15.8 µM (active) | 
O=C(c1cc(C(F)(F)F)cc(C(F)(F)F)c1)N1CCC[C@@]2(CCN(c3ccncc3)C2)C1 | 6.31 µM (active) | 
CCSc1nnc(NC(=O)Cc2ccccc2OC)s1 |  | -9.72%
Cc1ccc(C2CC(=O)c3cnc(N4CCc5ccccc5C4)nc3C2)cc1 (configuration not stated) |  | -6% [at 2.29 µM]
CN(C)CCCc1c2ccccc2nc2ccc(Cl)cc12 |  | -1.41% [at 11.4 µM]

SMILES | AC50 | activity, negative = inhibition
Cc1ccsc1/C=N/Nc1nc(Cl)c(Cl)cc1Cl |  | -21% [at 2.29 µM]
COC(=O)[C@@]1(Cc2ccc(F)cc2)[C@H]2c3cc(C(=O)N4CCCC4)n(Cc4ccc(OC(F)(F)F)cc4)c3C[C@H]2CN1C(=O)c1ccccc1 | 2.51 µM (active) | 
NS(=O)(=O)c1cc2c(cc1Cl)NC(CSCc1ccccc1)=NS2(=O)=O | 12.6 µM (active) | 
c1ccc2c(N3CCNCC3)nc(-c3ccc4c(c3)OCO4)nc2c1 | 7.94 µM (active) | 
Cc1nc2ccccc2n1CC(=O)N/N=C\C=C\c1ccccc1 |  | 12.7%
COc1ccc(C(=O)N2CCC3(CCN(Cc4ccc(C#N)cc4)CC3)CC2)cc1 |  | -21%
CCOc1ccccc1NC(=O)C1=C(C)NC(=O)NC1c1cccc(OC)c1OC (configuration not stated) | 3.98 µM (active) | 
Cn1c(SCc2nc3ccccc3n2CCO)nc2ccccc21 | 8.91 µM (active) | 
COC(=O)[C@@]1(Cc2ccc(F)cc2)[C@H]2c3cc(C(=O)N4CCCC4)n(CCCNc4ncc(C(F)(F)F)cc4Cl)c3C[C@H]2CN1C(=O)c1ccccc1 | 2.51 µM (active) | 
O=C(CC(NS(=O)(=O)c1ccc(Cl)cc1)c1ccco1)NCc1ccco1 (configuration not stated) | 14.1 µM (active) | 
COc1ccc(CC(=S)N2CCOCC2)cc1OC |  | -2.8% [at 2.29 µM]
Cc1ccc(C2=C(Cl)C(=O)C(c3ccc(C)cc3)=C(Cl)C2=O)cc1 |  | -1.66% [at 11.4 µM]
COc1ccc(C(=O)N/C(=C/c2cccs2)C(=O)NCCCn2ccnc2)cc1OC | 1.58 µM (active) | 
Cc1ccccc1OCCCN1CCCC1 |  | -1.3%
CN1CCN(c2ccc([N+](=O)[O-])cc2NC(=O)c2ccccc2Cl)CC1 |  | 13%
CCOc1ccc(N2C(=O)c3cccnc3C2=O)cc1 |  | -13.3%
CS(=O)(=O)Nc1cccc(-c2ccc3ncnc(NCCN4CCOCC4)c3c2)c1 | 15.8 µM (active) | 
O=S1(=O)C=C(Oc2ccc3ccccc3c2)c2ccccc21 |  | 0.516%
COc1ccc(-c2cn3c(C)c(C(=O)NCCN4CCOCC4)sc3n2)cc1 | 12.6 µM (active) | 
O=C(O)c1ccccc1/C=N\N=C1c2ccccc2-c2ccccc21 |  | -13.2% [at 11.4 µM]
CC(=O)c1cc2c(cc1NC(=O)CCCC(=O)O)OCO2 |  | -24.3%
